Records with an inconclusive call do not appear. Where a call stands in place of a potency, no number is given. Activity calls are given as the source filed them. The call rests on the fitted dose curve; in most records, active means well fitted inhibition curve with a large enough effect; inconclusive means small, poorly fitted or top-dose-only effect; inactive means flat fitted curve, though single readings scatter.
System: PAD
Assay: qHTS profiling for inhibitors of Plasmodium falciparum proliferation (AID 504749); further: nearly all actives have a fitted effect of over 60% in size
Settings: P. falciparum in erythrocytes, SYBR Green DNA, 72 h; series mostly up to 28.7 µM
How it was run: (§1)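 SYBR Green fluorescence (ex 485 nm, em 535 nm) reports parasite DNA after 72 h compound exposure of infected red cells at 0.3% parasitemia, 2.5% hematocrit; signal normalized to 0.29 uM artemisinin and vehicle wells.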
Potency means the concentration at half of the fitted maximal effect.

Structure (SMILES) | Potency
CC(=O)Nc1ccc(OC(C)=O)cc1 | inactive
CC(C)(C)c1ccc2c(S(=O)(=O)O)c(C(C)(C)C)ccc2c1 | inactive
CCCCCCCCCCCCOCCCN | inactive
COC(=O)C(CN)c1c[nH]c2ccc(OC)cc12 (stereo not drawn) | inactive
CC1(C)S[C@@H]2[C@H](NC(=O)C3(N)CCCCC3)C(=O)N2[C@H]1C(=O)O | inactive
FC(F)(F)C(F)(F)C(F)(F)C(F)(F)C(F)(F)C(F)(F)F | inactive
CCCCO | inactive
CCOC(=O)c1c[nH]c2cc(OCC(C)C)c(OCC(C)C)cc2c1=O | 0.158 µM (active)
CCN(CC)CCOc1ccc2nc(N(C)C)sc2c1 | inactive
OCl | inactive
COC(=O)CC[C@H](N)C(=O)O | inactive
COc1cc(S(C)=O)ccc1-c1nc2ncccc2[nH]1 (stereo not drawn) | inactive
O=C(O)Cc1nn(Cc2ccc(Br)cc2F)c(=O)c2ccccc12 | inactive
O=C(O)/C=C/c1ccccc1 | inactive
Cc1cccc(C)c1NC(=O)NC1=CCCN1C | inactive
NCC[C@H](O)C(=O)N[C@@H]1C[C@H](N)[C@@H](O[C@H]2O[C@H](CN)[C@@H](O)[C@H](O)[C@H]2O)[C@H](O)[C@H]1O[C@H]1O[C@H](CO)[C@@H](O)[C@H](N)[C@H]1O | inactive
CC1=CC(=O)NS(=O)(=O)O1 | inactive
O=C(O)[C@H]1C(=CCO)O[C@H]2CC(=O)N12 | inactive
CCC(Cc1c(I)cc(I)c(O)c1I)C(=O)O (stereo not drawn) | inactive
CCCCC[C@H](O)/C=C/[C@@H]1[C@H]2C/C(=C/CCCC(=O)O)O[C@H]2C[C@H]1O | inactive

Structure (SMILES) | Potency
FCOC(C(F)(F)F)C(F)(F)F | inactive
C=Cc1ccc(S(=O)(=O)O)cc1 | inactive
CC12CCC(C[N+](C)(CCC[N+](C)(C)C)C1)C2(C)C (stereo not drawn) | inactive
CC1CC(OC(=O)C(O)c2ccccc2)CC(C)(C)C1 (stereo not drawn) | inactive
CC/C(=C(/CC)c1ccc(OP(=O)(O)O)cc1)c1ccc(OP(=O)(O)O)cc1 | inactive
O=C(NNCNNC(=O)c1ccncc1)c1ccncc1 | inactive
CC(C)c1ncc([N+](=O)[O-])n1C | inactive
CC(C)CCC[C@@H](C)[C@H]1CC[C@H]2[C@@H]3CC[C@@H]4C[C@H](O)CC[C@]4(C)[C@H]3CC[C@]12C | inactive
Cc1ccc(S(=O)(=O)NCl)cc1 | inactive
CC(/C=C/C=C(\C)C(=O)O[C@@H]1O[C@H](CO[C@@H]2O[C@H](CO)[C@@H](O)[C@H](O)[C@H]2O)[C@@H](O)[C@H](O)[C@H]1O)=C\C=C\C=C(C)\C=C\C=C(/C)C(=O)O[C@@H]1O[C@H](CO[C@@H]2O[C@H](CO)[C@@H](O)[C@H](O)[C@H]2O)[C@@H](O)[C@H](O)[C@H]1O | inactive
CCCCCCCCCCCCCCCCCC(=O)OCC(C)O (stereo not drawn) | inactive
CC(C)(Oc1ccc(C2CCCc3ccccc32)cc1)C(=O)O (stereo not drawn) | inactive
CO | inactive
O=C(O)/C=C/C(=O)Nc1ccc(S(=O)(=O)Nc2nccs2)cc1 | inactive
N[C@H](CC(=O)O)C(=O)O | inactive
CCCc1ccc(C(=O)O)cc1 | inactive
O=S(=O)(O)CC(S)CS (stereo not drawn) | inactive
O=c1[nH]c(=O)n([C@H]2C[C@H](O)[C@@H](CO)O2)cc1/C=C/Br | inactive
CN[C@@H]1[C@H](O[C@H]2[C@H](O[C@H]3[C@H](O)[C@@H](O)[C@H](N=C(N)N)[C@@H](O)[C@@H]3N=C(N)N)O[C@@H](C)[C@]2(O)C=O)O[C@@H](CO)[C@H](O)[C@H]1O | inactive

System: PC15
Assay: as above
Settings: P. falciparum in erythrocytes, SYBR Green DNA, 72 h; series mostly up to 28.7 µM
How it was run: as §1

Structure (SMILES) | Potency
CC(=O)Nc1ccc(OC(C)=O)cc1 | inactive
CC(C)(C)c1ccc2c(S(=O)(=O)O)c(C(C)(C)C)ccc2c1 | inactive
CCCCCCCCCCCCOCCCN | inactive
COC(=O)C(CN)c1c[nH]c2ccc(OC)cc12 (stereo not drawn) | inactive
CC1(C)S[C@@H]2[C@H](NC(=O)C3(N)CCCCC3)C(=O)N2[C@H]1C(=O)O | inactive
FC(F)(F)C(F)(F)C(F)(F)C(F)(F)C(F)(F)C(F)(F)F | inactive
CCCCO | inactive
CCOC(=O)c1c[nH]c2cc(OCC(C)C)c(OCC(C)C)cc2c1=O | 0.112 µM (active)
CCN(CC)CCOc1ccc2nc(N(C)C)sc2c1 | inactive
OCl | inactive
COC(=O)CC[C@H](N)C(=O)O | inactive
COc1cc(S(C)=O)ccc1-c1nc2ncccc2[nH]1 (stereo not drawn) | inactive
O=C(O)Cc1nn(Cc2ccc(Br)cc2F)c(=O)c2ccccc12 | inactive
O=C(O)/C=C/c1ccccc1 | inactive
Cc1cccc(C)c1NC(=O)NC1=CCCN1C | inactive
NCC[C@H](O)C(=O)N[C@@H]1C[C@H](N)[C@@H](O[C@H]2O[C@H](CN)[C@@H](O)[C@H](O)[C@H]2O)[C@H](O)[C@H]1O[C@H]1O[C@H](CO)[C@@H](O)[C@H](N)[C@H]1O | inactive
CC1=CC(=O)NS(=O)(=O)O1 | inactive
O=C(O)[C@H]1C(=CCO)O[C@H]2CC(=O)N12 | inactive
CCC(Cc1c(I)cc(I)c(O)c1I)C(=O)O (stereo not drawn) | inactive
CCCCC[C@H](O)/C=C/[C@@H]1[C@H]2C/C(=C/CCCC(=O)O)O[C@H]2C[C@H]1O | inactive

Structure (SMILES) | Potency
FCOC(C(F)(F)F)C(F)(F)F | inactive
C=Cc1ccc(S(=O)(=O)O)cc1 | inactive
CC12CCC(C[N+](C)(CCC[N+](C)(C)C)C1)C2(C)C (stereo not drawn) | inactive
CC1CC(OC(=O)C(O)c2ccccc2)CC(C)(C)C1 (stereo not drawn) | inactive
CC/C(=C(/CC)c1ccc(OP(=O)(O)O)cc1)c1ccc(OP(=O)(O)O)cc1 | inactive
O=C(NNCNNC(=O)c1ccncc1)c1ccncc1 | inactive
CC(C)c1ncc([N+](=O)[O-])n1C | inactive
CC(C)CCC[C@@H](C)[C@H]1CC[C@H]2[C@@H]3CC[C@@H]4C[C@H](O)CC[C@]4(C)[C@H]3CC[C@]12C | inactive
Cc1ccc(S(=O)(=O)NCl)cc1 | inactive
CC(/C=C/C=C(\C)C(=O)O[C@@H]1O[C@H](CO[C@@H]2O[C@H](CO)[C@@H](O)[C@H](O)[C@H]2O)[C@@H](O)[C@H](O)[C@H]1O)=C\C=C\C=C(C)\C=C\C=C(/C)C(=O)O[C@@H]1O[C@H](CO[C@@H]2O[C@H](CO)[C@@H](O)[C@H](O)[C@H]2O)[C@@H](O)[C@H](O)[C@H]1O | inactive
CCCCCCCCCCCCCCCCCC(=O)OCC(C)O (stereo not drawn) | inactive
CC(C)(Oc1ccc(C2CCCc3ccccc32)cc1)C(=O)O (stereo not drawn) | inactive
CO | inactive
O=C(O)/C=C/C(=O)Nc1ccc(S(=O)(=O)Nc2nccs2)cc1 | inactive
N[C@H](CC(=O)O)C(=O)O | inactive
CCCc1ccc(C(=O)O)cc1 | inactive
O=S(=O)(O)CC(S)CS (stereo not drawn) | inactive
O=c1[nH]c(=O)n([C@H]2C[C@H](O)[C@@H](CO)O2)cc1/C=C/Br | inactive
CN[C@@H]1[C@H](O[C@H]2[C@H](O[C@H]3[C@H](O)[C@@H](O)[C@H](N=C(N)N)[C@@H](O)[C@@H]3N=C(N)N)O[C@@H](C)[C@]2(O)C=O)O[C@@H](CO)[C@H](O)[C@H]1O | inactive

From PubChem BioAssay (NCATS)
